Experimental data taken from PubChem BioAssay (NCI).
Compounds without any hit were thinned out: in the full panel of roughly 83,000, 20% have a hit.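 Note: values are percent growth. 100 is the growth of untreated cells, values between 100 and 0 indicate rising inhibition; between -100 and 0 indicates cell death.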 Calls of active or inactive are those of the source. The calls were made as follows: active = growth percent below 10; inactive = the rest.

Legend:
Assay in all cases: NCI-60 one-dose screen, 48 h (100 = growth as untreated, 0 = no growth, -100 = all killed)
SK-MEL-2 melanoma = conditions: 10 µM unless noted
EKVX NSCLC = conditions: 10 µM unless noted
SN12C renal = conditions: 10 µM unless noted
UO-31 renal = conditions: 10 µM unless noted
TK-10 renal = conditions: 10 µM unless noted
ACHN renal = conditions: 10 µM unless noted
CAKI-1 renal = conditions: 10 µM unless noted
A498 renal = conditions: 10 µM
HL-60(TB) leukemia = conditions: 10 µM unless noted
CCRF-CEM leukemia = conditions: 10 µM unless noted
MOLT-4 leukemia = conditions: 10 µM unless noted
SR leukemia = conditions: 10 µM unless noted
RPMI-8226 leukemia = conditions: 10 µM unless noted
OVCAR-8 ovarian = conditions: 10 µM unless noted
OVCAR-5 ovarian = conditions: 10 µM unless noted
OVCAR-4 ovarian = conditions: 10 µM unless noted
SK-OV-3 ovarian = conditions: 10 µM unless noted
IGROV1 ovarian = conditions: 10 µM unless noted
OVCAR-3 ovarian = conditions: 10 µM unless noted
HS 578T breast = conditions: 10 µM unless noted

Measured: growth

Nc1cc2nc3ccccc3nc2cc1N
inactive: SK-MEL-2 melanoma 107% | EKVX NSCLC 84.8% | SN12C renal 80.5% | UO-31 renal 74.2% | TK-10 renal 110% | ACHN renal 99.2% | CAKI-1 renal 101% | A498 renal 78.3% | HL-60(TB) leukemia 87.5% | CCRF-CEM leukemia 94% | MOLT-4 leukemia 91.1% | SR leukemia 82.4% | RPMI-8226 leukemia 80% | OVCAR-8 ovarian 83% | OVCAR-5 ovarian 99.9% | OVCAR-4 ovarian 84% | SK-OV-3 ovarian 82.3% | IGROV1 ovarian 96% | OVCAR-3 ovarian 92.1% | HS 578T breast 76.8%

COc1cc(C=C2c3ccccc3C(=O)c3ccccc32)ccc1OCCCCOc1cc2c(cc1OC)C(=O)N1CCCC1C=N2 (stereo not given)
active: SK-MEL-2 melanoma -79.6% | EKVX NSCLC -49.8% | SN12C renal -68.6% | UO-31 renal -96% | TK-10 renal -70.2% | ACHN renal -62.8% | CAKI-1 renal -75.5% | A498 renal -78.6% | HL-60(TB) leukemia -21.3% | CCRF-CEM leukemia -24% | MOLT-4 leukemia -53.2% | SR leukemia -84.7% | RPMI-8226 leukemia -10% | OVCAR-8 ovarian -30.4% | OVCAR-5 ovarian -61.3% | OVCAR-4 ovarian -41.1% | SK-OV-3 ovarian -52.4% | IGROV1 ovarian -85% | OVCAR-3 ovarian -75.2% | HS 578T breast -25.9%

C=C1C[C@](OC)([C@H](O)C(=O)N[C@@H](OC)[C@@H]2C[C@@H](O)C(C)(C)[C@@H](C[C@@H](COC)OC)O2)O[C@H](C)[C@@H]1C
active: SK-MEL-2 melanoma -64.8% | EKVX NSCLC -33.9% | SN12C renal -29.9% | UO-31 renal -61.7% | TK-10 renal -36% | ACHN renal -84.6% | CAKI-1 renal -39.7% | A498 renal -87.1% | HL-60(TB) leukemia -52% | CCRF-CEM leukemia -24.3% | MOLT-4 leukemia -51.7% | SR leukemia -39.2% | RPMI-8226 leukemia -72.5% | OVCAR-8 ovarian -20.8% | OVCAR-5 ovarian -29.8% | OVCAR-4 ovarian -38.4% | SK-OV-3 ovarian -9.43% | IGROV1 ovarian -66.8% | OVCAR-3 ovarian -43.9% | HS 578T breast -46.2%

C/C(=C\c1ccn(-c2ccccc2N)n1)[C@@H]1C[C@@H]2O[C@]2(C)CCC[C@H](C)[C@H](O)[C@@H](C)C(=O)C(C)(C)[C@@H](O)CC(=O)O1
inactive: SK-MEL-2 melanoma 33.2% | EKVX NSCLC 44.8% | SN12C renal 38% | UO-31 renal 41.5% | TK-10 renal 51.6% | ACHN renal 46.3% | CAKI-1 renal 40.4% | A498 renal 13% | CCRF-CEM leukemia 19.6% | MOLT-4 leukemia 12.4% | SR leukemia 17.4% | RPMI-8226 leukemia 15.3% | OVCAR-8 ovarian 26.2% | OVCAR-5 ovarian 31.6% | OVCAR-4 ovarian 51.2% | SK-OV-3 ovarian 40.2% | IGROV1 ovarian 41.5%
active: HL-60(TB) leukemia 9.72% | OVCAR-3 ovarian -2.9% | HS 578T breast 7.14%

O=C(CC1(O)C(=O)N(Cc2ccccc2)c2ccc(Cl)cc21)c1ccc(C(=O)NCC2CCC3(CC2)OOC2(CCCCC2)OO3)cc1 (stereo not given)
inactive: SK-OV-3 ovarian 68%
active: SK-MEL-2 melanoma 2.93% | EKVX NSCLC -71.1% | SN12C renal -58.1% | UO-31 renal -74.2% | TK-10 renal -91.5% | ACHN renal -83.9% | CAKI-1 renal -94.3% | A498 renal -91% | HL-60(TB) leukemia -62.7% | CCRF-CEM leukemia -42.7% | MOLT-4 leukemia -50.5% | SR leukemia -44.2% | RPMI-8226 leukemia -27.7% | OVCAR-8 ovarian -27.5% | OVCAR-5 ovarian 5.96% | OVCAR-4 ovarian -40.2% | IGROV1 ovarian -35.2% | OVCAR-3 ovarian -83.8% | HS 578T breast -4.46%

CCCC(=O)O[C@@H]1C[C@H]2C[C@@H](O[C@@H]3O[C@@H](C)[C@@H](O)[C@@H](O)[C@H]3OC)C[C@@H](C[C@@H](C)/C=C/C=C\C[C@@H]3O[C@@H](C[C@@H]3C)[C@@H](O)C[C@H]3C[C@@]1(O)C(=O)O3)O2
inactive: SK-MEL-2 melanoma 57.8% | EKVX NSCLC 22.6% | SN12C renal 58.7% | UO-31 renal 34.2% | TK-10 renal 29% | ACHN renal 62% | CAKI-1 renal 60.9% | A498 renal 79.9% | HL-60(TB) leukemia 29.9% | CCRF-CEM leukemia 50.9% | MOLT-4 leukemia 37.5% | SR leukemia 85.9% | RPMI-8226 leukemia 27.3% | OVCAR-8 ovarian 41.1% | OVCAR-5 ovarian 74.5% | OVCAR-4 ovarian 25.4% | SK-OV-3 ovarian 52.4% | IGROV1 ovarian 70.1% | OVCAR-3 ovarian 59.8% | HS 578T breast 96.7%

CCC(CC)CC1(C)CC2(C)CCOC2OO1 (stereo not given)
inactive: SK-MEL-2 melanoma 94.9% | EKVX NSCLC 103% | SN12C renal 102% | UO-31 renal 88.8% | TK-10 renal 98% | ACHN renal 111% | CAKI-1 renal 95.7% | A498 renal 90.8% | HL-60(TB) leukemia 111% | CCRF-CEM leukemia 103% | MOLT-4 leukemia 113% | SR leukemia 113% | RPMI-8226 leukemia 103% | OVCAR-8 ovarian 102% | OVCAR-5 ovarian 113% | OVCAR-4 ovarian 95.4% | SK-OV-3 ovarian 111% | IGROV1 ovarian 114% | OVCAR-3 ovarian 115% | HS 578T breast 92.6%

O=C(CCCCCNC1=CC(=O)c2ccccc2C1=O)NCCC[Te]c1ccccc1
active: SK-MEL-2 melanoma 8.28% | EKVX NSCLC -31.9% | SN12C renal -8.47% | TK-10 renal -14.8% | ACHN renal -71.2% | CAKI-1 renal -55.8% | A498 renal -57.7% | CCRF-CEM leukemia -15.3% | OVCAR-8 ovarian 8.94% | OVCAR-5 ovarian -37% | OVCAR-4 ovarian -44.8% | SK-OV-3 ovarian -39.6% | IGROV1 ovarian -24% | OVCAR-3 ovarian -43.8% | HS 578T breast -9.34%
inactive: UO-31 renal 16.9% | HL-60(TB) leukemia 28.1% | MOLT-4 leukemia 29.7% | SR leukemia 38.3% | RPMI-8226 leukemia 10.5%

COc1ccc2c(c1)c(C1(O)CC(CSC#N)OC1=O)cn2C(=O)c1ccc(Cl)cc1 (stereo not given)
inactive: SK-MEL-2 melanoma 80% | EKVX NSCLC 89.6% | SN12C renal 94% | UO-31 renal 78.5% | TK-10 renal 103% | ACHN renal 94.5% | CAKI-1 renal 82.9% | A498 renal 153% | HL-60(TB) leukemia 94.6% | CCRF-CEM leukemia 82% | MOLT-4 leukemia 93.2% | SR leukemia 84.8% | RPMI-8226 leukemia 91.9% | OVCAR-8 ovarian 98.8% | OVCAR-5 ovarian 99.4% | OVCAR-4 ovarian 101% | SK-OV-3 ovarian 109% | IGROV1 ovarian 77.2% | OVCAR-3 ovarian 108% | HS 578T breast 101%

C#C[C@]1(OC(=O)CCCCCC)CC[C@H]2[C@@H]3CCC4=CC(=O)CC[C@@H]4[C@H]3CC[C@@]21C
active: HL-60(TB) leukemia 4.53% | RPMI-8226 leukemia 1.02%
inactive: SK-MEL-2 melanoma 55.1% | EKVX NSCLC 55.6% | SN12C renal 47.3% | UO-31 renal 54.7% | TK-10 renal 54.7% | ACHN renal 54.2% | CAKI-1 renal 56.1% | A498 renal 80.5% | CCRF-CEM leukemia 41.2% | MOLT-4 leukemia 26.1% | SR leukemia 17.5% | OVCAR-8 ovarian 51.9% | OVCAR-5 ovarian 65.4% | OVCAR-4 ovarian 53.6% | SK-OV-3 ovarian 55.1% | IGROV1 ovarian 42.5% | OVCAR-3 ovarian 73% | HS 578T breast 72%

C/C(=C\c1ccn(-c2ccc(N)cc2)n1)[C@@H]1C[C@@H]2O[C@]2(C)CCC[C@H](C)[C@H](O)[C@@H](C)C(=O)C(C)(C)[C@@H](O)CC(=O)O1
active: A498 renal -0.818% | HL-60(TB) leukemia 5.9% | OVCAR-3 ovarian 2%
inactive: SK-MEL-2 melanoma 35.8% | EKVX NSCLC 54.7% | SN12C renal 39.6% | UO-31 renal 38.5% | TK-10 renal 54.6% | ACHN renal 45.7% | CAKI-1 renal 43.2% | CCRF-CEM leukemia 16.8% | MOLT-4 leukemia 13.3% | SR leukemia 19% | RPMI-8226 leukemia 15.6% | OVCAR-8 ovarian 29.5% | OVCAR-5 ovarian 32.9% | OVCAR-4 ovarian 67.4% | SK-OV-3 ovarian 45.1% | IGROV1 ovarian 40.3% | HS 578T breast 17.8%

C=CC1=C[C@@H]2[C@@H]3O[C@]4(CC[C@H](O4)[C@@H](C)C[C@@H](O)C3=O)C[C@H](O)C3=NCC[C@@]32CC1
active: SK-MEL-2 melanoma -45.1% | EKVX NSCLC -29.1% | SN12C renal -15% | UO-31 renal -38.8% | TK-10 renal -21% | ACHN renal -64.8% | CAKI-1 renal -11.4% | A498 renal -82.6% | HL-60(TB) leukemia -5.3% | CCRF-CEM leukemia 4.16% | MOLT-4 leukemia 0.671% | SR leukemia 2.4% | RPMI-8226 leukemia -15.9% | OVCAR-8 ovarian -12.3% | OVCAR-5 ovarian -24% | OVCAR-4 ovarian -38.8% | SK-OV-3 ovarian -4.99% | IGROV1 ovarian -28.4% | OVCAR-3 ovarian -30.7% | HS 578T breast -29.6%

CN1C(=O)C23CC4(C56CC78SSC(CO)(C(=O)N7C5Nc5ccccc56)N(C)C8=O)c5ccccc5NC4N2C(=O)C1(CO)SS3 (stereo not given)
active: SK-MEL-2 melanoma -84.6% | EKVX NSCLC -62.3% | SN12C renal -100% | UO-31 renal -100% | TK-10 renal -90.2% | ACHN renal -100% | CAKI-1 renal -98.7% | A498 renal -98.9% | HL-60(TB) leukemia -63.1% | CCRF-CEM leukemia -11.2% | MOLT-4 leukemia -62.2% | SR leukemia -75.8% | RPMI-8226 leukemia -25.8% | OVCAR-8 ovarian -94.7% | OVCAR-5 ovarian -77.7% | OVCAR-4 ovarian -94.5% | SK-OV-3 ovarian -98.6% | IGROV1 ovarian -100% | OVCAR-3 ovarian -97.8% | HS 578T breast -54.5%

CC(CO)NC1CCCCC1 (stereo not given)
inactive: SK-MEL-2 melanoma 110% | EKVX NSCLC 102% | SN12C renal 111% | UO-31 renal 86.8% | TK-10 renal 94.9% | ACHN renal 109% | CAKI-1 renal 109% | A498 renal 77.6% | HL-60(TB) leukemia 116% | CCRF-CEM leukemia 123% | MOLT-4 leukemia 98.9% | SR leukemia 104% | RPMI-8226 leukemia 112% | OVCAR-8 ovarian 103% | OVCAR-5 ovarian 102% | OVCAR-4 ovarian 102% | SK-OV-3 ovarian 111% | IGROV1 ovarian 102% | OVCAR-3 ovarian 115% | HS 578T breast 115%
